# SW480 rerep: induces DNA re-replication in SW480 colon adenocarcinoma cells; SW480 DNA re-replication, Hoechst DNA content imaging, 48 h; Potency, µM (top dose mostly 46.1 µM), usual class: activators; 1.8% of 340,000 active; AID 624297; note: nearly all actives have a fitted effect of over 55% in size
#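 SW480 cells exposed to compounds for 48 hr at 37 C, 5% CO2, then Hoechst-stained 40 min. Nuclear DNA content imaged by fluorescence scanning (405 nm excitation, 500-530 nm emission); re-replication scored as increased high-intensity nuclei.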
# RORg inh: blocks mouse ROR gamma transcriptional activity. 5.4% of 310,000 active. P51450. Potency, µM (highest dose often 53.6 µM), most hits filed as inhibitors. Drosophila S2 Gal4-RORgamma UAS-luciferase reporter, 20 h; note: nearly all actives have a fitted effect of over 60% in size
# Target sequence (P51450 whole entry, looked up, the tested form may be a part): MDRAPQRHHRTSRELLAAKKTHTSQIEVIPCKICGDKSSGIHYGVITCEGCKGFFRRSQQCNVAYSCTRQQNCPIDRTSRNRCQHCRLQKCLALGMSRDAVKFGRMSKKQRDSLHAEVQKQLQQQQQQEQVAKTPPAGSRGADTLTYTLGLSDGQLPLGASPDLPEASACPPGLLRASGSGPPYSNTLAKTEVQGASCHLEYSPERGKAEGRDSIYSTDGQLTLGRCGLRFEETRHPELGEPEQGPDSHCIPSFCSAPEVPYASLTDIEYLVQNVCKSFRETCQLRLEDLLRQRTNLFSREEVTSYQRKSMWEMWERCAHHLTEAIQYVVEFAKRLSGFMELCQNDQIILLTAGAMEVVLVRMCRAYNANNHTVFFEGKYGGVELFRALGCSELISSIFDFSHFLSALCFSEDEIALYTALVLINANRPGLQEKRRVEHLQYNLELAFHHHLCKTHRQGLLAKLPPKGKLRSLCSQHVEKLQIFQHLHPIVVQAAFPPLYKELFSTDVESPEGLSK
#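 Read-out: Photinus luciferase luminescence; inhibitors lower reporter signal. Insect Schneider cells with Gal4-ROR gamma fusion under metallothionein promoter, UAS reporter; 700 uM final copper sulfate induction, 20 hr, ambient temperature.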
# Gal4-VP16 FLuc: Gal4-VP16 reporter inhibition counter-screen. Potency, µM (top dose mostly 53.6 µM), usual class: inhibitors. Drosophila S2 Gal4-VP16 UAS-luciferase, luminescence, 20 h. AID 2546. 3.5% of 310,000 active;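 note: Gal4-VP16 expression switched on by copper sulfate through the metallothionein promoter; nearly all actives have a fitted effect of over 50% in size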
# KB-V1 cytotox: KB-V1 MDR subline cytotoxicity; KB-V1 MDR cells viability, CellTiter-Glo, 72 h; Potency, µM (series often up to 46.1 µM), hits mostly cytotoxic; 3.4% of 400,000 active; AID 1347076; note: nearly all actives have a fitted effect of over 60% in size
#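 KB-V1, DMEM (no phenol red) + 10% FBS; cpd pin-transferred, titration series; 72 h, 37 degrees C; CellTiter-Glo, luminescence. Data normalized, curve-fit.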
# MCF10A rereplic: inducers of DNA re-replication in MCF 10A breast cells; MCF 10A DNA re-replication, Hoechst nuclear intensity, 48 h; Potency, µM (top dose mostly 46.1 µM), hits mostly activators; 2.9% of 350,000 active; AID 624296; note: nearly all actives have a fitted effect of over 50% in size
# KB-3-1 tox: KB-3-1 parental cell cytotoxicity. KB-3-1 viability, CellTiter-Glo ATP luminescence, 72 h. Potency, µM (highest dose often 46.1 µM), most hits filed as cytotoxic. 1.4% of 400,000 active. AID 1347075; note: nearly all actives have a fitted effect of over 60% in size
#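 Cytotoxicity measured as CellTiter-Glo luminescence after 72 h at 37 C. Compound titrations were pinned onto drug-naive KB-3-1 parental adenocarcinoma cells grown in DMEM with 10% FBS, and normalized data fitted to concentration-response curves.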
# Numbers stand for hits; 0 = inactive; ? = inconclusive; - = no result shown; ! = not active in a repeat; [ ] = dose if it differs, or a comment. The list is not random: actives were taken first. Their share in the collection is about 10%. Calls come from the whole dose curve; as a rule, active = well fitted curve in the direction sought with a large enough effect; inconclusive = small, poorly fitted or top-dose-only effect, or another doubt; inactive = no such curve, though single readings can be large; an effect the other way counts as inactive or inconclusive.
SMILES,SW480 rerep,RORg inh,Gal4-VP16 FLuc,KB-V1 cytotox,MCF10A rereplic,KB-3-1 tox
N=C(N)SCCN=C(N)N,-,0,0,-,-,-
N#CCc1ccc(NC(=O)Nc2cccc(Cl)c2)cc1,0,?,0,15µM,0,?
CCN(c1ccccc1)S(=O)(=O)c1ccc(Cl)c(NC(=O)CNCc2ccccc2OC)c1,?,-,-,-,16.4µM,-
CCO[C@H]1OC(C(=O)NCc2nc3ccccc3[nH]2)=C[C@@H](c2ccccc2)[C@@H]1CCCO,0,0,0,0,0,0
Nc1nc(Cl)nc(N(c2ccccc2)c2ccccc2)n1,0,0,0,0,0,0
CCOC(=O)N1CCN(C(=O)c2ccc3c(=O)n(Cc4ccccc4OC)c(=S)[nH]c3c2)CC1,0,?,0,0,0,0
CCc1cccc(C)c1NC(=O)CN(C)Cc1ccccc1F,0,0,0,21µM,0,?
O=[N+]([O-])c1nn(-c2ccc3c(c2)OCCO3)n(O)c1=NC1CCCC1,0,?,0,0,0,0
CCn1nc(C(=O)Nc2nc3ccc(C)cc3s2)c2ccccc2c1=O,21µM,0,0,0,23µM,0
COc1ccc(C(=O)Oc2ccc(C(c3c(C)[nH][nH]c3=O)c3c(C)[nH][nH]c3=O)cc2)cc1,-,-,-,0,-,0
O=S(=O)(c1ccc(NC(=S)NN=Cc2ccccc2O)cc1)N1CCCCC1,?,-,-,7.3µM,0,0
NC(=O)/C=C\c1cn(-c2ccccc2)nc1-c1ccc2c(c1)OCCO2,0,0,0,15µM,?,0
COc1cc(OC)c(OC)cc1/C=C/c1ccc2ccccc2[n+]1C,-,-,-,0,-,13µM
CCC(C)NC(=S)NNC(=O)c1ccncc1 (centres undefined),0,3.2µM,13µM,?,0,0
NC(=O)c1cccc(-c2ccnc3c2CC(C(=O)NCc2ccc(F)c(F)c2)O3)c1 (centres undefined),-,-,-,0,-,?
COc1ccc(-c2cc3nc(-c4ccccc4)cc(N4CCC5(CC4)OCCO5)n3n2)cc1,23µM,0,0,0,0,0
COc1ccc2c(CCNC(=O)Nc3ccccc3)c[nH]c2c1,0,?,0,0,0,?
CCCC(=O)OCc1cnc(C)c2oc(=O)c(C(=O)Nc3ccc(F)cc3C)cc12,-,-,-,0,-,0
Cc1ccc(NC(=S)NCc2cccn2C)cc1,21µM,4µM,?,?,0,0
Cc1csc(NC(=O)C(NS(=O)(=O)c2ccc(Br)s2)c2ccccc2)n1 (centres undefined),0,12.6µM,?,0,0,0
COc1cc2c(cc1OC)C(/C=C/c1ccc(OC)c(OC)c1OC)=NCC2,-,0,?,-,-,-
c1cn(-c2cc(-c3ccc4c(c3)OCO4)ncn2)cn1,-,0,0,-,-,-
O=C(Nc1cccc(C(=O)N2CCN(c3ccc(Cl)cc3)CC2)c1)c1nsc2ccccc12,-,-,-,?,-,0
O=C(CN1CCCc2ccccc21)N/N=C/c1ccc(O)cc1O,?,?,22µM,?,?,0
COc1ccc(OCc2ccc(-c3nc(C#N)c(N4CCC(C)CC4)o3)o2)cc1,-,-,-,0,-,?
SMILES,SW480 rerep,RORg inh,Gal4-VP16 FLuc,KB-V1 cytotox,MCF10A rereplic,KB-3-1 tox
CC(C)c1ccc(O)c(NC(=O)c2cccnc2)c1,0,?,0,0,0,0
CC(=O)c1c(C)[nH]c(C(=O)Nc2ccc(C)cn2)c1C,0,2µM,?,0,0,0
COCCn1c(=S)[nH]c2sc3c(c2c1=O)CCC(C)C3 (centres undefined),?,1.12µM,1.26µM,?,?,0
CC(=NCCc1c(C)[nH]c2ccc(OCc3ccccc3)cc12)C1=C(O)CC(c2ccccc2)CC1=O (centres undefined),0,0,0,?,0,0
COc1ncnc2c1ncn2CCCNCCCN1CCCC1=O,-,-,-,0,-,0
CC(=O)Nc1ccc(/C(C)=N/Nc2nc(Nc3cccc4ccccc34)nc(N3CCOCC3)n2)cc1,?,5.6µM,11µM,?,?,?
Cc1oc2c(c(=O)c1C)C(=O)CC(c1ccccc1)C2 (centres undefined),0,0,0,0,0,0
O=C(CNC(=O)c1ccc(Br)cc1)c1ccccc1,?,13µM,0,0,0,0
O=c1c2ccccc2sc2ccccc12,0,-,-,?,0,?
COc1ccc(OC)c(C2C(C(N)=O)=C(C)Nc3nc(-c4cccc(Cl)c4)nn32)c1 (centres undefined),0,?,18µM,0,?,0
CCOC(=O)C(NC(=O)c1ccccc1)(OCC1(CC)COC1)C(F)(F)F (centres undefined),0,0,0,18µM,0,0
O=[N+]([O-])c1ccc(N2CCN(S(=O)(=O)c3ccccc3)CC2)c2cccnc12,0,0,0,8.2µM,0[9.22 µM],0
O=C(NN=Cc1ccc(Cl)cc1Cl)C1CC1,0,-,-,14.6µM,0,0
Cc1ccc(C(=O)N[C@H](C(=O)NC2CCCCC2)C(C)C)cc1,0,-,-,10.3µM,0,0
CN(C)c1cc[n+](CC(=O)Nc2ccc(Oc3ccccc3)cc2)cc1,0,0,0,?,?,16µM
C=C1[C@@H](O)[C@@H]2O[C@]3(CC[C@H](/C=C/[C@@H](C)[C@@H]4CC(C)=CC5(O[C@H](C[C@@](C)(O)C(=O)OC)CC[C@H]5O)O4)O3)CC[C@H]2O[C@@H]1[C@@H](O)C[C@H](C)[C@H]1OC2(CCCCO2)CC[C@H]1C (some centres undefined),?,-,-,18µM,?,?
CCOC(=O)NC(=O)/C(N=Nc1cccc(C(F)(F)F)c1)=C(\C)O,0,0,0,0,0,0
CSc1ccccc1OCc1cc(C(=O)N2CCN(C)C(c3ccccc3)C2)no1 (centres undefined),0,-,-,?,?,0
C/C(=C\c1ccccc1)C(=O)NCCN1CCOCC1,0,0,0,0,0,0
S=C(NCCSCc1ccc(Cl)cc1Cl)Nc1ccccc1,0,3.2µM,4µM,?,?,?
CCCc1cc(=O)n2[nH]c(NCc3ccccc3OC)nc2n1,-,-,-,?,-,0
O=c1c(-c2ccc(Cl)cc2)nc2cnc(N3CCNCC3)nc2n1-c1ccccc1,-,0,0,-,-,-
O=C(Nc1ccc([N+](=O)[O-])cc1)Nc1nc(-c2ccc(Cl)s2)cs1,0,4µM,0.89µM,?,2.9µM,2.9µM
NCc1cn(Cc2ccccc2)nc1-c1ccccc1,-,-,-,0,-,0
CC1=CC(C)(C)Nc2ccc(OC(=O)CN3C(=O)c4ccccc4C3=O)cc21,18µM,4.5µM,7.1µM,0,5.8µM,?
O=C(NNC1=Nc2ccccc2SC1)c1ccc(F)cc1,0,?,3.5µM,0,0,?

# Source: PubChem BioAssay (National Center for Advancing Translational Sciences (NCATS))
